Compounds without any hit were thinned out: in the full panel of roughly 83,000, 20% have a hit.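 A percent growth of 40 corresponds to 60% growth inhibition; 0 means no net growth; -100 means all cells died. Active threshold: below 10.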 Activity calls are given as the source filed them.
Key:
Test in all cases: NCI-60 one-dose screen, 48 h (100 = growth as untreated, 0 = no growth, -100 = all killed)
Conditions in all cases: 10 µM unless noted
DU-145 prostate = test system: DU-145 prostate
K-562 leukemia = test system: K-562 leukemia
MALME-3M melanoma = test system: MALME-3M melanoma
MDA-MB-231 breast = test system: MDA-MB-231 breast
RXF 393 renal = test system: RXF 393 renal
SF-268 CNS = test system: SF-268 CNS
SF-295 CNS = test system: SF-295 CNS
SF-539 CNS = test system: SF-539 CNS
UACC-257 melanoma = test system: UACC-257 melanoma
M14 melanoma = test system: M14 melanoma
HCT-15 colon = test system: HCT-15 colon
HT29 colon = test system: HT29 colon
SNB-75 CNS = test system: SNB-75 CNS
SNB-19 CNS = test system: SNB-19 CNS
PC-3 prostate = test system: PC-3 prostate
SK-MEL-5 melanoma = test system: SK-MEL-5 melanoma
UACC-62 melanoma = test system: UACC-62 melanoma
LOX IMVI melanoma = test system: LOX IMVI melanoma
SK-MEL-28 melanoma = test system: SK-MEL-28 melanoma
U251 CNS = test system: U251 CNS

Measured: growth

CCOc1ccc(C(=O)Nc2ncc(Cc3ccc(F)cc3)s2)cc1
active: K-562 leukemia 9.95% | RXF 393 renal 1.11% | SF-295 CNS 4.39% | SF-539 CNS 1.96% | HT29 colon -18.2%
inactive: DU-145 prostate 28.8% | MALME-3M melanoma 63.6% | MDA-MB-231 breast 36% | SF-268 CNS 53.6% | UACC-257 melanoma 77.7% | M14 melanoma 15.4% | HCT-15 colon 14.7% | SNB-75 CNS 10.2% | SNB-19 CNS 29.6% | PC-3 prostate 27.4% | SK-MEL-5 melanoma 33.4% | UACC-62 melanoma 33% | LOX IMVI melanoma 23.7% | SK-MEL-28 melanoma 61.9%

Cc1ccc(-c2nn(-c3ccccc3)cc2/C=C/C(=O)c2ccc(NC(=O)CCCCCCC(=O)NO)cc2)cc1
active: RXF 393 renal -2.12%
inactive: DU-145 prostate 79.1% | K-562 leukemia 43.2% | MALME-3M melanoma 122% | MDA-MB-231 breast 78.6% | SF-268 CNS 81.8% | SF-295 CNS 88% | SF-539 CNS 82.5% | UACC-257 melanoma 82.3% | HCT-15 colon 68% | HT29 colon 61.4% | SNB-75 CNS 102% | SNB-19 CNS 81.9% | U251 CNS 79.2% | PC-3 prostate 74.6% | SK-MEL-5 melanoma 91.7% | UACC-62 melanoma 53.3% | LOX IMVI melanoma 62.2% | SK-MEL-28 melanoma 89%

O=S(=O)(Nc1ccc2c(c1)OCO2)c1ccc(-c2cnc(C3CC3)o2)cc1
inactive: DU-145 prostate 44.6% | K-562 leukemia 12.3% | MALME-3M melanoma 46.2% | MDA-MB-231 breast 46.2% | RXF 393 renal 34.9% | SF-268 CNS 53.6% | SF-539 CNS 33% | UACC-257 melanoma 55% | M14 melanoma 22.8% | HCT-15 colon 20.3% | HT29 colon 14% | SNB-19 CNS 38.1% | U251 CNS 27.4% | PC-3 prostate 37.9% | SK-MEL-5 melanoma 30% | UACC-62 melanoma 33.2% | SK-MEL-28 melanoma 51.2%
active: SF-295 CNS 9.2%

CC(=O)c1nnn(-c2c(C(=O)n3nc(C)cc3C)sc(=S)n2-c2ccccc2)c1C
inactive: DU-145 prostate 109% | K-562 leukemia 102% | MALME-3M melanoma 67.7% | MDA-MB-231 breast 89.2% | RXF 393 renal 103% | SF-268 CNS 106% | SF-295 CNS 109% | SF-539 CNS 96.6% | UACC-257 melanoma 101% | HCT-15 colon 101% | HT29 colon 114% | SNB-75 CNS 98.4% | SNB-19 CNS 99.1% | U251 CNS 109% | PC-3 prostate 98.2% | SK-MEL-5 melanoma 100% | UACC-62 melanoma 86.2% | LOX IMVI melanoma 98.8% | SK-MEL-28 melanoma 112%

COc1cc(OC)c(S(N)(=O)=O)cc1C(=O)/C=C/c1ccc(C)cc1
active: DU-145 prostate 1.29% | K-562 leukemia 7.24% | RXF 393 renal -28.2% | SF-539 CNS 1.82% | HCT-15 colon 6.96% | HT29 colon 9.47% | SNB-75 CNS 1.82% | LOX IMVI melanoma 1.84%
inactive: MALME-3M melanoma 72.9% | MDA-MB-231 breast 14.2% | SF-268 CNS 31.6% | SF-295 CNS 23.6% | UACC-257 melanoma 81% | M14 melanoma 41.5% | SNB-19 CNS 33.3% | PC-3 prostate 19.1% | UACC-62 melanoma 33.8% | SK-MEL-28 melanoma 58.7%

Nc1cc(F)ccc1NC(=O)c1ccc(NC(=O)C/C=C/c2cccnc2)cc1
inactive: DU-145 prostate 23.7% | K-562 leukemia 26% | MALME-3M melanoma 47.6% | MDA-MB-231 breast 57.2% | RXF 393 renal 87.1% | SF-268 CNS 53.7% | SF-295 CNS 41.6% | SF-539 CNS 11.9% | UACC-257 melanoma 55.8% | HCT-15 colon 29.5% | HT29 colon 24.5% | SNB-75 CNS 51.3% | SNB-19 CNS 46.7% | U251 CNS 34.1% | PC-3 prostate 36.6% | SK-MEL-5 melanoma 49.7% | UACC-62 melanoma 42.1% | LOX IMVI melanoma 39.7% | SK-MEL-28 melanoma 49.4%

O=S(=O)(Nc1ccc(I)cc1Cl)c1ccc(-c2cnc(C3CC3)o2)cc1
inactive: DU-145 prostate 50.2% | K-562 leukemia 19.8% | MALME-3M melanoma 47.3% | MDA-MB-231 breast 57.5% | SF-268 CNS 58.9% | SF-539 CNS 21.4% | UACC-257 melanoma 58.5% | M14 melanoma 29.6% | HCT-15 colon 30.7% | HT29 colon 15.9% | SNB-19 CNS 45.9% | U251 CNS 35.2% | PC-3 prostate 34% | SK-MEL-5 melanoma 40.2% | UACC-62 melanoma 39% | SK-MEL-28 melanoma 53.8%
active: RXF 393 renal -4.05% | SF-295 CNS 2.33%

COc1cc(-c2nc(SC(C)C)n(C(C)C)c(=O)c2C#N)ccc1OCc1ccccc1
inactive: DU-145 prostate 99.1% | K-562 leukemia 38.8% | MALME-3M melanoma 82.4% | MDA-MB-231 breast 75.7% | RXF 393 renal 91.1% | SF-268 CNS 85.6% | SF-295 CNS 80.3% | SF-539 CNS 64.6% | UACC-257 melanoma 101% | M14 melanoma 105% | HCT-15 colon 73.8% | HT29 colon 91.2% | SNB-75 CNS 82.4% | SNB-19 CNS 83.8% | U251 CNS 32.7% | PC-3 prostate 73.1% | UACC-62 melanoma 90.4% | LOX IMVI melanoma 62.1% | SK-MEL-28 melanoma 96.8%

COc1ccc(CCN2C(=O)CSC2=S)cc1
inactive: DU-145 prostate 41% | K-562 leukemia 51.4% | MALME-3M melanoma 98% | MDA-MB-231 breast 79.6% | RXF 393 renal 89.7% | SF-268 CNS 100% | SF-295 CNS 97.6% | SF-539 CNS 84.7% | UACC-257 melanoma 98.9% | M14 melanoma 101% | HCT-15 colon 56.9% | HT29 colon 104% | SNB-75 CNS 94.6% | SNB-19 CNS 96.6% | U251 CNS 102% | PC-3 prostate 88.8% | UACC-62 melanoma 94.2% | LOX IMVI melanoma 30.3% | SK-MEL-28 melanoma 93.9%

Cc1occc1-c1nc2s/c(=C/c3ccc(-c4cc(C(F)(F)F)ccc4Cl)o3)c(=O)n2n1
inactive: DU-145 prostate 103% | K-562 leukemia 105% | MALME-3M melanoma 98.5% | MDA-MB-231 breast 104% | RXF 393 renal 108% | SF-268 CNS 97.2% | SF-295 CNS 99.7% | SF-539 CNS 103% | UACC-257 melanoma 105% | M14 melanoma 97.1% | HCT-15 colon 104% | HT29 colon 106% | SNB-75 CNS 97.5% | SNB-19 CNS 98.5% | PC-3 prostate 97.7% | SK-MEL-5 melanoma 99.7% | UACC-62 melanoma 93.8% | LOX IMVI melanoma 101% | SK-MEL-28 melanoma 112%

COc1ccc(-n2c(SCc3nnc(NC(=O)c4ccc(Br)cc4)s3)nc3cc(OC)c(OC)cc3c2=O)cc1
inactive: DU-145 prostate 89.4% | K-562 leukemia 100% | MALME-3M melanoma 92.2% | MDA-MB-231 breast 87.9% | RXF 393 renal 104% | SF-268 CNS 86.4% | SF-295 CNS 93.2% | SF-539 CNS 92.9% | UACC-257 melanoma 101% | M14 melanoma 92.5% | HCT-15 colon 85.1% | HT29 colon 104% | SNB-75 CNS 93.4% | SNB-19 CNS 89.6% | PC-3 prostate 87.9% | SK-MEL-5 melanoma 91.8% | UACC-62 melanoma 91.4% | LOX IMVI melanoma 90.5% | SK-MEL-28 melanoma 88.7%

CCc1cccc2c3c(sc12)C(c1ccc(OC)cc1)C(C#N)=C(/N=C/c1ccc(Cl)cc1)O3 (stereo unspecified)
inactive: DU-145 prostate 18.8% | K-562 leukemia 11.1% | MALME-3M melanoma 48.3% | MDA-MB-231 breast 40.3% | SF-268 CNS 60% | UACC-257 melanoma 72% | HCT-15 colon 20.2% | SNB-19 CNS 30.6% | PC-3 prostate 21.1% | UACC-62 melanoma 27.8% | LOX IMVI melanoma 38% | SK-MEL-28 melanoma 59.8%
active: RXF 393 renal -11.4% | SF-295 CNS 6.9% | SF-539 CNS 1.2% | M14 melanoma 4.74% | HT29 colon -25.7% | SNB-75 CNS 3.81% | SK-MEL-5 melanoma 4.03%

O=c1[nH]c2ccccc2cc1CSc1ccccc1Nc1nccc(-c2ccc(Cl)cc2)n1
inactive: DU-145 prostate 102% | K-562 leukemia 94.7% | MALME-3M melanoma 86.1% | MDA-MB-231 breast 84.5% | RXF 393 renal 93.5% | SF-268 CNS 94.6% | SF-295 CNS 95.5% | SF-539 CNS 82.7% | UACC-257 melanoma 104% | M14 melanoma 108% | HCT-15 colon 101% | HT29 colon 109% | SNB-75 CNS 71.7% | SNB-19 CNS 98.8% | PC-3 prostate 87.9% | SK-MEL-5 melanoma 96.6% | UACC-62 melanoma 77.1% | LOX IMVI melanoma 96.3% | SK-MEL-28 melanoma 107%

O=C(Nc1ccc(Br)cc1)Nc1nc2ccc([N+](=O)[O-])cc2s1
active: K-562 leukemia 2.8% | MALME-3M melanoma -14.1% | MDA-MB-231 breast -5.42% | RXF 393 renal -27.8% | SF-295 CNS -40.1% | SF-539 CNS 0.554% | UACC-257 melanoma -16.8% | M14 melanoma 2.06% | HCT-15 colon -11.3% | HT29 colon 7.76% | PC-3 prostate 0.887% | SK-MEL-5 melanoma -82.2% | UACC-62 melanoma -19.6% | SK-MEL-28 melanoma 6.25%
inactive: DU-145 prostate 18.8% | SF-268 CNS 12.2% | SNB-19 CNS 19.1%

Cc1cc(C)c2sc(=O)n(Cc3nnc(SCCC(=O)O)o3)c2n1
inactive: DU-145 prostate 108% | K-562 leukemia 94.2% | MALME-3M melanoma 99.2% | MDA-MB-231 breast 97.5% | RXF 393 renal 89.2% | SF-268 CNS 99.2% | SF-295 CNS 101% | SF-539 CNS 98.8% | UACC-257 melanoma 101% | M14 melanoma 104% | HCT-15 colon 99.6% | HT29 colon 110% | SNB-75 CNS 103% | SNB-19 CNS 95.4% | PC-3 prostate 92.7% | UACC-62 melanoma 95.5% | LOX IMVI melanoma 99.2% | SK-MEL-28 melanoma 101%

O=C(Nc1nc2ccc([N+](=O)[O-])cc2s1)Nc1ccccc1Cl
active: SK-MEL-5 melanoma -22.5% | UACC-62 melanoma 6.62%
inactive: DU-145 prostate 40.2% | K-562 leukemia 20.6% | MALME-3M melanoma 12.1% | MDA-MB-231 breast 47.5% | RXF 393 renal 49.2% | SF-268 CNS 41.7% | SF-295 CNS 48.5% | SF-539 CNS 54.7% | UACC-257 melanoma 23.2% | M14 melanoma 45.1% | HCT-15 colon 29.5% | HT29 colon 53.6% | SNB-19 CNS 21.7% | PC-3 prostate 17.3% | SK-MEL-28 melanoma 49.5%
